High-throughput results (PubChem)
An excerpt weighted towards active compounds, which were near 19% of everything screened.
DT40 TDP1 CPT = DT40-hTDP1 cell growth loss with CPT. chicken DT40 Tdp1-/-;hTDP1 cells + 20 nM CPT, ATP luminescence, 48 h. Potency, µM (doses to about 46.2 µM), most hits filed as inhibitors. 420,000 tested, 12% active. AID 686979; further: nearly all actives have a fitted effect of over 55% in size
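Chicken DT40 Tdp1-/- cells complemented with human TDP1, 400 cells/well, exposed to compounds plus 20 nM camptothecin for at least 48 h at 37 C; viability read as ATP content by CellTiter-Glo luminescence.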
IL1B secr inh = inhibitors of inflammasome signaling (IL-1 beta secretion); 360,000 tested, 4.7% active; THP-1 LPS/ATP IL-1B secretion, AlphaLISA, 16 h; active compounds read low; activity change, % at 57.5 µM; in the data active means activity change below about -50%; inconclusive means mostly about -30% to -49%
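THP-1 cells pretreated 1 hr with compounds (up to 57.5 uM final), then stimulated with LPS (250 ng/mL final) plus ATP (1.25 mM final); secreted IL-1B measured by AlphaLISA after 16 hr, decreased signal indicating inhibition.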
ELG1 DNA repair = blocks ELG1-dependent DNA repair in HEK293T cells. 330,000 tested, 2.3% active. Potency, µM (top dose mostly 46.1 µM), most hits filed as inhibitors. HEK293T ELG1-luciferase reporter, luminescence, 16 h; DNA damage induced by 5-fluorouridine. AID 504467; further: nearly all actives have a fitted effect of over 55% in size
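DMSO vehicle served as the neutral condition. Each well held 2,000 cells given 5-fluorouridine plus compound; after 16 hr at 37 °C/5% CO2, ONE-Glo was added and luciferase measured 30 min later.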
TDP1 inh = inhibitors of human tyrosyl-DNA phosphodiesterase TDP1; Q9NUW8; AID 485290; recombinant TDP1, AlphaScreen DNA substrate cleavage; 350,000 tested, 0.28% active; Potency, µM (titrated, usually from 130 µM), usual class: inhibitors; further: nearly all actives have a fitted effect of over 40% in size
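AlphaScreen read-out: signal falls as enzyme removes the 3' tyrosine-FITC from a 5'-biotinylated DNA oligo (15 nM, 5 min, RT). Enzyme was E. coli-made recombinant Tdp1 at 1 nM, exposed to compound for 15 min beforehand; beads 10 ug/ml, 10 min.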
Giardia killer = Giardia lamblia killing. Giardia lamblia trophozoite viability. 340,000 tested, 0.15% active. activity change, % at 7.66 µM, hits read low; in the data active means activity change below about -80%; inconclusive means between about -30% and that limit;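 further: parasites exposed to compound for two days anaerobically before the ATP read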
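Compounds were tested on trophozoites seeded at 100 cells/well and held 48 hrs at 37 deg C anaerobically. An ATP-based luminescent kit measured the remaining live cells.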
TDP1 cell noCPT = qHTS for Inhibitors of human tyrosyl-DNA phosphodiesterase 1 (TDP1): qHTS in cells in absence of CPT; 420,000 tested, 15% active; AID 686978, 2013; DT40 Tdp1-/- hTDP1 cells, no CPT, ATP luminescence, 48 h; Potency, µM (series often up to 46.2 µM), actives largely listed as inhibitors; further: nearly all actives have a fitted effect of over 55% in size
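Camptothecin absent (DMSO only). Human TDP1-complemented DT40 knockout cells, 400 cells/well, 37 °C for minimum 48 hr; ATP measured via CellTiter-Glo, 30 min dark incubation, luminescence.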
ELG1 FLuc counter = luciferase inhibition in cell-free luciferin readout for ELG1 hits | shares compounds with ELG1 DNA repair | cell-free firefly luciferase luminescence counter-screen, ViewLux | Potency, µM (series often up to 46.1 µM), most hits filed as inhibitors | 350 tested, 3% active | AID 624247
ELG1 Luc conf = confirmation of human ELG1-dependent DNA repair inhibitors | 670 tested, 68% active | Potency, µM (series often up to 46.1 µM), hits mostly inhibitors | shares compounds with ELG1 DNA repair | AID 624248 | HEK293T ELG1-luciferase levels, luminescence; cells co-treated with 5-fluorouridine; further: nearly all actives have a fitted effect of over 55% in size
Target sequence (Q96QE3 whole entry, looked up): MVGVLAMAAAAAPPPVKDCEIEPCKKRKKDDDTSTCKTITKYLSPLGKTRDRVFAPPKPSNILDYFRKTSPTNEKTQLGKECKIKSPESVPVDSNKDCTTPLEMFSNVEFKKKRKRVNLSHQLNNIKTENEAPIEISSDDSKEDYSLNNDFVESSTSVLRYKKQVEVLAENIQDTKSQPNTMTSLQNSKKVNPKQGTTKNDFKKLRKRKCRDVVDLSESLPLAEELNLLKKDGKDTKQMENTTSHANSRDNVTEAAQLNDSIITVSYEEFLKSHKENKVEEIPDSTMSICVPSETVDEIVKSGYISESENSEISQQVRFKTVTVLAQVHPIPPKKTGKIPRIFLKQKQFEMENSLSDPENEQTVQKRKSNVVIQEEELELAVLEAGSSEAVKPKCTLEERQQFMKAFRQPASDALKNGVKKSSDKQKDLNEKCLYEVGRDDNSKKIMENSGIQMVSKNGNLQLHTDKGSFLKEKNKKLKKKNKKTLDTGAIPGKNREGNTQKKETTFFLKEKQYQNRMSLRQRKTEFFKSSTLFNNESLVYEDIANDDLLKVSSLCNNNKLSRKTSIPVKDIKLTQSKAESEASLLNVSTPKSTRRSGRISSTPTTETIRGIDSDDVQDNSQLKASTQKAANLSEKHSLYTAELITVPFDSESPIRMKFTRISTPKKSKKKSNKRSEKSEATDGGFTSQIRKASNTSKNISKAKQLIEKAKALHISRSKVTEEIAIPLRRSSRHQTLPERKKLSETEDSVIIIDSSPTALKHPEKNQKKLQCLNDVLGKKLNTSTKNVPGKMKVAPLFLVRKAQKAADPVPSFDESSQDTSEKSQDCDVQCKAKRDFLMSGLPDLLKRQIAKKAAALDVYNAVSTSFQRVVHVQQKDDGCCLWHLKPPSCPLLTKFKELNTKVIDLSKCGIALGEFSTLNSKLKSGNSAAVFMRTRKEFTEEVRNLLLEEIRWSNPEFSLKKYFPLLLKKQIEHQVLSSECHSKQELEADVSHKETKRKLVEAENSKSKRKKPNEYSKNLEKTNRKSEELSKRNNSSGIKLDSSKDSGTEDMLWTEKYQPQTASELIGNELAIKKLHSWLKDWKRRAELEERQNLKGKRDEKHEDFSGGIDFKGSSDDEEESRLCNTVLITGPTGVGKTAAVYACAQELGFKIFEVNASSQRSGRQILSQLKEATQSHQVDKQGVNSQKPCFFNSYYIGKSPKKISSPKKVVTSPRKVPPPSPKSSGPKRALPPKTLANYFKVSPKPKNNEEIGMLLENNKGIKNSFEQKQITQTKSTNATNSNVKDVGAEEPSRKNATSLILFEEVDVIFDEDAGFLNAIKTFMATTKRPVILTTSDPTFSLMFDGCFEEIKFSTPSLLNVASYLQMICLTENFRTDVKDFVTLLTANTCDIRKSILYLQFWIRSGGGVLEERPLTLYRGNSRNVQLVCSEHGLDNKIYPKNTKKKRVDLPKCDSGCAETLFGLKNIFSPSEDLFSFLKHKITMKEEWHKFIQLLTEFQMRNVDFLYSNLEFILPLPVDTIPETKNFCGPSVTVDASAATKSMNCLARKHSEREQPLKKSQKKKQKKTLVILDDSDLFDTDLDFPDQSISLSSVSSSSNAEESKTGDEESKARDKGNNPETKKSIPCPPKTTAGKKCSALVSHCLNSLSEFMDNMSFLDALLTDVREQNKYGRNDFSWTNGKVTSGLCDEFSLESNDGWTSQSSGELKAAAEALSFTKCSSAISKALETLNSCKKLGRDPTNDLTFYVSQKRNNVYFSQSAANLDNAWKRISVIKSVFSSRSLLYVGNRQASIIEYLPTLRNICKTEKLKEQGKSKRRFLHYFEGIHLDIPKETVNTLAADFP
ELG1 MMS Luc = confirmation of human ELG1 repair inhibitors, MMS stimulated | Potency, µM (series often up to 46.1 µM), most hits filed as inhibitors | HEK293T luciferase-tagged ELG1 level, MMS stimulated | shares compounds with ELG1 DNA repair | 670 tested, 53% active; further: nearly all actives have a fitted effect of over 60% in size
ELG1 5-FU = confirmation of ELG1 repair inhibitors: viability with 5FU. cell viability with 5-FU, ELG1-dependent repair. Potency, µM (highest dose often 46.1 µM), hits mostly cytotoxic. shares compounds with ELG1 DNA repair. 670 tested, under 10 active;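 further: ELG1-luc HEK293T cells cotreated with 5-fluorouridine at 10 µM final; viability measured 16 h after compound addition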
ELG1 MMS viab = confirmation of ELG1 repair inhibitors: viability with MMS; Cell viability with MMS, ELG1-dependent DNA repair; Potency, µM (series often up to 46.1 µM), hits mostly cytotoxic; AID 624251; shares compounds with ELG1 DNA repair; 670 tested, 33% active;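 further: ELG1-luc HEK293T cells co-treated with 10 µM MMS; viability read 16 h after compound addition; nearly all actives have a fitted effect of over 60% in size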
ELG1 unstim viab = counter-screen for ELG1 repair inhibitors: unstimulated cell viability; cell viability counter-screen, unstimulated, luminescence; 900 tested, 8% active; shares compounds with ELG1 DNA repair; Potency, µM (series often up to 45.9 µM), hits mostly cytotoxic;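 further: compound exposure lasted 16 hours before reading; nearly all actives have a fitted effect of over 55% in size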
FLuc enzyme = counter-screen for ELG1 repair inhibitors: firefly luciferase inhibition. 350 tested, 10% active. AID 624253. purified firefly luciferase, luminescence counter-screen. shares compounds with ELG1 DNA repair. Potency, µM (series often up to 57.5 µM), hits mostly inhibitors
A number is an active result; n = inactive; u = inconclusive; x = not tested or not shown; [ ] = remark or other dose. Unless noted, the call rests on the fitted dose curve; in most records, active means well fitted curve in the direction sought with a large enough effect; inconclusive means small, poorly fitted or top-dose-only effect, or another doubt; inactive means no such curve, though single readings can be large; an effect the other way counts as inactive or inconclusive.

SMILES | DT40 TDP1 CPT | IL1B secr inh | ELG1 DNA repair | TDP1 inh | Giardia killer | TDP1 cell noCPT | ELG1 Luc conf | ELG1 MMS Luc | ELG1 5-FU | ELG1 MMS viab | ELG1 unstim viab | others
COc1ccc(CCNC(=O)CN2c3cccc4cccc(c34)S2(=O)=O)cc1OC | n | n | 2.59µM | n | n | u | u | n | u | n | u
Cc1c(C(=O)N(C)CC2CCCN(C)C2)cnn1-c1nccc(-c2ccco2)n1 (stereo not given) | n | x | x | x | x | n | x | x | x | x | x
O=[N+]([O-])c1ccc(N2CCCCCC2)c([N+](=O)[O-])c1 | n | n | n | n | n | n | x | x | x | x | x
Cc1c(C(=O)N2CCN(C)CC2)sc2ncnc(NCC3(c4ccccc4)CCOCC3)c12 | n | x | x | x | x | n | x | x | x | x | x
O=C(OCC#CCSc1nnc(-c2cccc3ccccc23)o1)c1ccccc1 | x | x | x | n | x | x | x | x | x | x | x
CCOC(=O)c1cc(CC)sc1NC(=O)CN1C(=O)C(=O)N(CC(C)C)C1=O | n | n | n | n | n | n | x | x | x | x | x
CC(=O)c1cc(F)ccc1OCC(=O)Nc1ccc2c(c1)OCO2 | n | n | u | n | n | n | x | x | x | x | n
O=C(Cn1c(-c2cccs2)cc2ccccc21)NCc1ccccc1Br | u | x | x | n | x | n | x | x | x | x | x
CCOC(=O)c1cc(-c2ccc([N+](=O)[O-])cc2)nc2c1c(=O)[nH]c(=O)n2Cc1ccccc1 | 7.3µM | n | n | x | n | 5.8µM | x | x | x | x | n | ELG1 FLuc counter=n;FLuc enzyme=n
O=C(CN(C(=O)c1csnn1)c1ccc2c(c1)OCCO2)NCc1ccc(F)cc1 | n | n | n | n[0.0935 µM] | n | n | x | x | x | x | x
Cc1cc(C)c(Cc2c(C)nc3c(C(=O)NCc4ccco4)cnn3c2C)c(C)c1 | 7.31µM | n | 7.31µM | n | n | 8.2µM | u | 7.06µM | n | 7.92µM | u | ELG1 FLuc counter=n;FLuc enzyme=n
COC1=NS(=O)(=O)c2ccccc21 | n | n | n | n | n | n | x | x | x | x | x
O=C(c1ccc(Br)c(S(=O)(=O)N2CCOCC2)c1)N1CCN(C/C=C/c2ccccc2)CC1 | u | n | x | x | n | u | x | x | x | x | x
Nc1ncnc2c1c(I)cn2C1OC(CO)C(O)C1O (stereo not given) | 0.49µM | x | x | n | x | 0.276µM | 0.397µM | 0.997µM | n | u | n | ELG1 FLuc counter=u;FLuc enzyme=n
Cn1cccc1C(=O)OCC(=O)c1c[nH]c2ccccc12 | n | n | u | n | n | n | x | x | x | x | n
COc1ccc(C)cc1NC(=O)CN1CCCC1c1ccc2c(c1)OCCCO2 (stereo not given) | u | n | 4.1µM | n | n | u | 3.1µM | 18µM | u | u | n
